In PubChem BioAssay (NCI) one finds growth inhibition data, which are given here for three compounds.

About 79,000 compounds went through this panel and 15% of them were active in at least one assay; those are over-represented in the sample as a whole. Calls of active or inactive are those of the source. No stated cut-off is given here; in the data, active means growth inhibition above about 70%; inactive means the rest.

Experiment [1] is described as follows: NCI Yeast Anticancer Drug Screen. Data for the rad50 strain (AID 155).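 Further: 0% = growth of vehicle-only cultures of the same strain.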 The following applies: S. cerevisiae rad50 strain growth inhibition, stronger effect = higher value. The method in brief:
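Relative growth inhibition (compound vs vehicle) was measured in yeast with a defined repair-gene alteration.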

Experiment [2] can be described thus: NCI Yeast Anticancer Drug Screen. Data for the mec2-1 strain (AID 157). The following applies: S. cerevisiae mec2-1 strain, stronger effect = higher value. The method in brief:
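Readout is yeast growth inhibition, normalised to vehicle-treated controls, in the mec2-1 strain exposed to compound.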

A short description of experiment [3]: NCI Yeast Anticancer Drug Screen. Data for the sgs1 mgt1 strain (AID 161).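 Further: 0% = growth of cultures given vehicle only.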 The following applies: S. cerevisiae sgs1 mgt1 strain, stronger effect = higher value. In short, it runs like this: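 Percent growth inhibition was derived by comparing compound-exposed mutant yeast with vehicle-exposed cultures. The strain carries alterations in DNA damage repair.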
A short description of experiment [4]: NCI Yeast Anticancer Drug Screen. Data for the cln2 rad14 strain (AID 165).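 Further: 0% = growth equal to vehicle treated cultures.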 The following applies: S. cerevisiae cln2 rad14 strain, stronger effect = higher value. In short, it runs like this: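 Relative to vehicle controls, growth inhibition of compound-treated cln2 rad14 yeast was recorded.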
Experiment [5] is described as follows: NCI Yeast Anticancer Drug Screen. Data for the bub3 strain (AID 167). The following applies: S. cerevisiae bub3 mutant strain, stronger effect = higher value. In short, it runs like this: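 Screening used yeast with an engineered genetic alteration affecting cell cycle control. Compound-exposed cultures were compared with vehicle cultures, and reduced growth was taken as inhibition.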

The nature of experiment [6]: NCI Yeast Anticancer Drug Screen. Data for the mlh1 rad18 strain (AID 175). The following applies: S. cerevisiae mlh1 rad18 strain growth inhibition, stronger effect = higher value. In short, it runs like this:
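Test agents were incubated with a yeast strain of defined genotype (DNA damage repair defect). Inhibition of growth was derived by comparison with vehicle-exposed cultures.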

Setting [7] is: at 5.0 µM (retest, dose inferred, filed as 0.5).
Setting [8] is: at 50.0 µM (retest, dose inferred, filed as 5.0).

For `Oc1ccc2ccccc2c1N=Nc1ccccn1`, the growth inhibition in experiment [1] (setting [7]) was 35% (inactive); in experiment [1] (setting [8]), 91% (active); in experiment [1] (at 50.0 µM), 98.2% (active); in experiment [2] (setting [7]), -4% (inactive); in experiment [2] (setting [8]), 96% (active); in experiment [2] (at 50.0 µM), 96.7% (active). Further, the growth inhibition is 19% (inactive) in experiment [3] (setting [7]); 96% (active) in experiment [3] (setting [8]); 97.3% (active) in experiment [3] (at 50.0 µM); 10% (inactive) in experiment [4] (setting [7]); 94% (active) in experiment [4] (setting [8]); 92.8% (active) in experiment [4] (at 50.0 µM). The growth inhibition in experiment [5] (setting [7]) was -26% (inactive); in experiment [5] (setting [8]), 92% (active); in experiment [5] (at 50.0 µM) it was 96.7% (active); in experiment [6] (setting [7]), 27% (inactive); in experiment [6] (setting [8]) it was 94% (active); in experiment [6] (at 50.0 µM), 97.7% (active).

As for `CN(C)CCSC1=Nc2ccc(Cl)cc2C(c2ccccc2Cl)N(C)C1` (centres undefined), the growth inhibition in experiment [1] (setting [7]) was 8% (inactive); in experiment [1] (setting [8]), 80% (active); in experiment [1] (at 50.0 µM), 96.7% (active); in experiment [2] (setting [7]), 3% (inactive); in experiment [2] (setting [8]), 47% (inactive); in experiment [2] (at 50.0 µM), 95.7% (active). Also, the growth inhibition in experiment [3] (setting [7]) was 3% (inactive); in experiment [3] (setting [8]), 78% (active); in experiment [3] (at 50.0 µM), 88.3% (active); in experiment [4] (setting [7]) it was 4% (inactive); in experiment [4] (setting [8]) it was 27% (inactive); in experiment [4] (at 50.0 µM) it was 80.2% (active). For the same compound, the growth inhibition in experiment [5] (setting [7]) is 0% (inactive); in experiment [5] (setting [8]), 82% (active); in experiment [5] (at 50.0 µM) it was 97% (active); in experiment [6] (setting [7]), 10% (inactive); in experiment [6] (setting [8]), 84% (active); in experiment [6] (at 50.0 µM), 95.8% (active).

Regarding `C[C@@H]1CCC([C@@H](C)[C@H]2CC[C@H]3[C@@H]4CC[C@H]5C[C@@H](O)CC[C@]5(C)[C@H]4CC[C@]23C)=NC1`, the growth inhibition was 73% (active) in experiment [1] (setting [7]); 98% (active) in experiment [1] (setting [8]); 87.5% (active) in experiment [1] (at 50.0 µM); 60% (inactive) in experiment [2] (setting [7]); 98% (active) in experiment [2] (setting [8]); 89% (active) in experiment [2] (at 50.0 µM). Further, the growth inhibition in experiment [3] (setting [7]) is 90% (active); in experiment [3] (setting [8]) it was 99% (active); in experiment [3] (at 50.0 µM), 91.6% (active); in experiment [4] (setting [7]) it was 60% (inactive); in experiment [4] (setting [8]), 98% (active); in experiment [4] (at 50.0 µM), 88.7% (active). For the same compound, the growth inhibition was 84% (active) in experiment [5] (setting [7]); 98% (active) in experiment [5] (setting [8]); 88.5% (active) in experiment [5] (at 50.0 µM); 95% (active) in experiment [6] (setting [7]); 98% (active) in experiment [6] (setting [8]); 89% (active) in experiment [6] (at 50.0 µM).
